According to PubChem BioAssay:
Active and inactive are the calls of the source.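 Rule for the calls, unless noted: active = visually confirmed hit in the image check and inhibition above 20%; inconclusive = visually confirmed hit but inhibition not above 20%; inactive = no visual hit in the image check.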

What was measured:
[1] = inhibitors of TNFa-induced NFkB p65 translocation, primary screen, imaging, HUVEC, MLSMR starter and 10KST1 sets (AID 438;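 active = inhibition above 20% together with a positive visual image hit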;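 note: compound added about 3h40 before a 20 min TNFalpha stimulation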;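 for inhibition: signal is the nuclear over cytoplasmic p65 intensity ratio per well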); settings: HUVEC TNFa-induced p65 nuclear translocation; cell count: measured here: nuclei count (cytotoxicity indicator), at 2.08 µM; inhibition: at 2 µM, stronger effect = higher value, 0% TNFa-plus-vehicle, 100% no-TNFa wells
[2] = reduction of polyQ htt aggregates in cells – imaging, exon1htt(103Q)mCFP cells, high-content imaging, primary screen (AID 483;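 active = visual image review flags a hit and inhibition of aggregation exceeds 20%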;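 note: compound exposure lasted 3 days before fixation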;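 for nuclei count: percent of the per-plate median nuclei count of sample wells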); settings: exon1htt(103Q)mCFP cell line, aggregate imaging, at 2 µM; inhibition of aggregation: stronger effect = higher value; nuclei count: measured here: cell count, toxicity
[3] = endothelial E-selectin expression blockers – imaging, HUVEC, immunofluorescence, MLSMR starter and 10KST1 sets, primary screen (AID 487); settings: HUVEC TNFalpha-induced E-selectin immunofluorescence imaging, at 2 µM; inhibition: stronger effect = higher value; nuclei count: measured here: cell number, toxicity;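 for inhibition: signal is fraction of cell area covered by stained E-selectin grains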;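 for nuclei count: 100% = median nuclei count of all wells on the same plate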
[4] = molecular target: Voltage-gated potassium channel subunit beta-2 (Rattus norvegicus) (UniProt P62483); assay: inhibitors of rat Kvbeta2 reductase activity – biochemical, NADPH fluorescence, primary screen (AID 622;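 active = fluorescence slope higher than the sample average by over 3 SD, cut at about -0.22 in these data, passing the limit was not always enough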;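 note: slope of raw intensity against log time taken from 70 to 1610 s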); settings: recombinant KvBeta, 4-cyanobenzaldehyde reduction, at 10 µM, stronger effect = higher value
Voltage-gated potassium channel subunit beta-2 (Rattus norvegicus), sequence (P62483 whole entry, looked up): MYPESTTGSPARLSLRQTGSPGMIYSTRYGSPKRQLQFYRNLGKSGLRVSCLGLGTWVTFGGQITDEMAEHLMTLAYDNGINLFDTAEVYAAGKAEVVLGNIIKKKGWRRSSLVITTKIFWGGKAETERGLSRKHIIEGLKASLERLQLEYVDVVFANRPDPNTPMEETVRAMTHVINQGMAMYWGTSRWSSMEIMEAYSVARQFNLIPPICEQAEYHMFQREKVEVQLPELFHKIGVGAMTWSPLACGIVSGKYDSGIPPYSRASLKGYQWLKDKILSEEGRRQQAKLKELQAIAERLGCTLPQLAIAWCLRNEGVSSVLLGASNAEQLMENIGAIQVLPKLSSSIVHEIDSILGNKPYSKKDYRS

[5] = molecular target: Voltage-gated potassium channel subunit beta-2 (Rattus norvegicus) (UniProt P62483); assay: enhancers of rat Kvbeta2 NADPH turnover – biochemical, NADPH fluorescence, primary screen (AID 623;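 active = NADPH fluorescence slope more negative than the mean of all samples by about 3 SD, 99.7% confidence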;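 note: fluorescence intensity change per second fitted from 20 to 320 s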); settings: Recombinant KvBeta, NADPH fluorescence decrease slope, 10 min; at 10 µM; stronger effect = lower value
[6] = molecular target: Alpha-2C adrenergic receptor (Homo sapiens) (UniProt P18825); assay: compounds altering alpha2C-coupled GIRK flux – cell-based, HEK293 alpha2C/GIRK1/2, thallium flux, primary screen (AID 624;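 active = fluorescence slope after compound addition differing from the mean of all screened samples at 99.7% confidence, in either direction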;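 note: slope of fluorescence ratio to pre-addition baseline per second over 15 to 24 s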); settings: thallium flux BTC fluorescence, at 10 µM, actives lie on both sides
Alpha-2C adrenergic receptor (Homo sapiens), sequence (P18825 whole entry, looked up): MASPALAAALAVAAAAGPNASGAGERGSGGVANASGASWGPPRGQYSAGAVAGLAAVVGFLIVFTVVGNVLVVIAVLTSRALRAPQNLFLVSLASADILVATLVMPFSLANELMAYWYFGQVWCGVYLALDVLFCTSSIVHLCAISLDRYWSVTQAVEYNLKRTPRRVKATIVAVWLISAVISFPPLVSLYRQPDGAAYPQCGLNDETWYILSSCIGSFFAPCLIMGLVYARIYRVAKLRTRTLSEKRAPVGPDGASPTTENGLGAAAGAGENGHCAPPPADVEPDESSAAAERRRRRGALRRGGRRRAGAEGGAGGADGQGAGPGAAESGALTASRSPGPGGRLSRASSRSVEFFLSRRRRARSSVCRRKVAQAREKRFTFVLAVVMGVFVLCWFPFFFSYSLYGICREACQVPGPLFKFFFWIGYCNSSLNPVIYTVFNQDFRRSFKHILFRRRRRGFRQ

[7] = blockers of RIG-like receptor reporter activation – cell-based, Sendai virus stimulus, luciferase, 10K MLSCN set, TLR/RLR signaling modifier project, primary screen (AID 602276;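 active = inhibition at or above 50% at 10 µM; inactive = inhibition below 50%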;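 note: firefly luciferase from ISG56 promoter only with Renilla not read in this screen; 0% = Sendai virus plus DMSO and 100% = medium plus DMSO without virus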); settings: HEK293 RL24 IRF3 luciferase reporter, at 10 µM, stronger effect = higher value
[8] = TLR3 IRF3 reporter activation blockers – cell-based, poly I:C stimulus, luciferase, 10K MLSCN set, primary screen (AID 602277;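 active = inhibition of the reporter signal at or above 50%; inactive = inhibition below 50%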); settings: HEK293-TLR3 RL24 IRF3 luciferase reporter, at 10 µM, stronger effect = higher value

Q: For Cc1c(C)[n+](=O)c2c(n1[O-])CCCCC2, which cell count [1] is on record?
A: 545

Q: What about the inhibition [1] of the same molecule?
A: -27.9% (inactive)

Q: And the inhibition of aggregation [2]?
A: 10.6% (inactive)

Q: What about the nuclei count [2] of the same molecule?
A: 81.3%

Q: And the inhibition [3]?
A: 36.9% (inactive)

Q: What about the nuclei count [3] of the same molecule?
A: 63.9%

Q: And the fluorescence slope [4]?
A: -0.491 (inactive)

Q: What about the NADPH fluorescence slope [5] of the same molecule?
A: -4.7e-05 (inactive)

Q: What about the slope [6] of the same molecule?
A: 0.00652 (inactive)

Q: And the inhibition [7]?
A: -0.779% (inactive)

Q: And the inhibition [8]?
A: 22.1% (inactive)

Q: With CCOC(=O)N1CCN(c2cc(=O)n(-c3cccc(Br)c3)c(=O)[nH]2)CC1 as the molecule, how does the cell count [1] read?
A: 532

Q: What about the inhibition [1] of the same molecule?
A: -10.1% (inactive)

Q: What about the inhibition of aggregation [2] of the same molecule?
A: 0.9% (inactive)

Q: And the nuclei count [2]?
A: 55.8%

Q: What about the inhibition [3] of the same molecule?
A: -13.2% (inactive)

Q: And the nuclei count [3]?
A: 89.5%

Q: And the fluorescence slope [4]?
A: -0.564 (inactive)

Q: And the NADPH fluorescence slope [5]?
A: -2e-05 (inactive)

Q: And the slope [6]?
A: 0.00721 (inactive)

Q: What about the inhibition [7] of the same molecule?
A: -10.2% (inactive)

Q: And the inhibition [8]?
A: 15.4% (inactive)

Q: What does the source list for NCc1cccc(-n2cccn2)c1?
A: cell count [1]: 680; inhibition [1]: -8.9% (inactive); inhibition of aggregation [2]: 1.2% (inactive); nuclei count [2]: 96.4%; inhibition [3]: -25.7% (inactive); nuclei count [3]: 115%; fluorescence slope [4]: -0.622 (inactive); NADPH fluorescence slope [5]: 4.5e-06 (inactive); slope [6]: 0.00555 (inactive); inhibition [7]: -6.32% (inactive); inhibition [8]: 6.04% (inactive)

Q: With Clc1ccc(Nc2ncnc3c2cnn3-c2ccccc2)cc1 as the molecule, how does the cell count [1] read?
A: 703

Q: What about the inhibition [1] of the same molecule?
A: 0% (inactive)

Q: What about the inhibition of aggregation [2] of the same molecule?
A: 19% (inactive)

Q: And the nuclei count [2]?
A: 95.2%

Q: What about the inhibition [3] of the same molecule?
A: -14.4% (inactive)

Q: What about the nuclei count [3] of the same molecule?
A: 105%

Q: And the fluorescence slope [4]?
A: -0.496 (inactive)

Q: What about the NADPH fluorescence slope [5] of the same molecule?
A: -1.9e-05 (inactive)

Q: And the slope [6]?
A: 0.0059 (inactive)

Q: And the inhibition [7]?
A: -24% (inactive)

Q: What about the inhibition [8] of the same molecule?
A: -67.8% (inactive)

Q: For CCOc1ccc(S(=O)(=O)NCC2CCCO2)c2cccnc12 (stereo not drawn), which cell count [1] is on record?
A: 365

Q: And the inhibition [1]?
A: -1.7% (inactive)

Q: What about the inhibition of aggregation [2] of the same molecule?
A: -30.7% (inactive)

Q: What about the nuclei count [2] of the same molecule?
A: 104%

Q: And the inhibition [3]?
A: 36.8% (inactive)

Q: And the nuclei count [3]?
A: 105%

Q: And the fluorescence slope [4]?
A: -0.497 (inactive)

Q: And the NADPH fluorescence slope [5]?
A: 8e-05 (inactive)

Q: And the slope [6]?
A: 0.00707 (inactive)

Q: What about the inhibition [7] of the same molecule?
A: 17.5% (inactive)

Q: And the inhibition [8]?
A: 21.3% (inactive)

Q: For CCOc1ccccc1N(C(=O)Cn1nnnc1-c1ccc(C)o1)C(CC)C(=O)NC(C)(C)C (stereo not drawn), which cell count [1] is on record?
A: 663

Q: And the inhibition [1]?
A: 1.6% (inactive)

Q: What about the inhibition of aggregation [2] of the same molecule?
A: -4.4% (inactive)

Q: What about the nuclei count [2] of the same molecule?
A: 111%

Q: And the inhibition [3]?
A: -61.8% (inactive)

Q: What about the nuclei count [3] of the same molecule?
A: 89.5%

Q: And the fluorescence slope [4]?
A: -0.531 (inactive)

Q: What about the NADPH fluorescence slope [5] of the same molecule?
A: -6.1e-06 (inactive)

Q: And the slope [6]?
A: 0.00561 (inactive)

Q: And the inhibition [7]?
A: -5.79% (inactive)

Q: What about the inhibition [8] of the same molecule?
A: 11.2% (inactive)

Q: What does the source list for COc1cccc(/C=N/n2c(-c3ccco3)nc3ccccc3c2=O)c1?
A: cell count [1]: 692; inhibition [1]: -0.9% (inactive); inhibition of aggregation [2]: -10.2% (inactive); nuclei count [2]: 74.5%; inhibition [3]: 33.1% (inactive); nuclei count [3]: 105%; fluorescence slope [4]: -0.293 (inactive); NADPH fluorescence slope [5]: -4.4e-05 (inactive); slope [6]: 0.00576 (inactive); inhibition [7]: -12.1% (inactive); inhibition [8]: -6.01% (inactive)

Q: Which cell count [1] does the source give for CC1(C)CC(=O)C=C(NC2CCS(=O)(=O)C2)C1 (stereo not drawn) here?
A: 624

Q: And the inhibition [1]?
A: 11.3% (inactive)

Q: And the inhibition of aggregation [2]?
A: 5.8% (inactive)

Q: What about the nuclei count [2] of the same molecule?
A: 59.6%

Q: And the inhibition [3]?
A: 10.6% (inactive)

Q: What about the nuclei count [3] of the same molecule?
A: 100%

Q: What about the fluorescence slope [4] of the same molecule?
A: -0.561 (inactive)

Q: And the NADPH fluorescence slope [5]?
A: 1.2e-05 (inactive)

Q: And the slope [6]?
A: 0.00618 (inactive)

Q: And the inhibition [7]?
A: 15.5% (inactive)

Q: And the inhibition [8]?
A: 39.3% (inactive)
